Among all 310,000 compounds or so, about 2,600 (0.84%) were called active.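 How the source made its calls: active means B-score over 3 SD under the library average, and starting fluorescence ratio not unusually high; inactive means the rest.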 For the sample, actives were picked, then their nearest neighbours and some compounds at random.
Biological target: High affinity choline transporter 1 (Homo sapiens) (UniProt Q9GZV3)
Assay: inhibits the human high affinity choline transporter (AID 488975);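 on B-score: choline stimulus applied at its EC90 after an EC20 pre-addition; B-score computed on integrated fluorescence ratio after choline addition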
Settings: CHT-expressing cells, membrane potential dye, choline response, at 10 µM; hits give low values

Sequence of High affinity choline transporter 1 (Homo sapiens) (Q9GZV3 whole entry, looked up): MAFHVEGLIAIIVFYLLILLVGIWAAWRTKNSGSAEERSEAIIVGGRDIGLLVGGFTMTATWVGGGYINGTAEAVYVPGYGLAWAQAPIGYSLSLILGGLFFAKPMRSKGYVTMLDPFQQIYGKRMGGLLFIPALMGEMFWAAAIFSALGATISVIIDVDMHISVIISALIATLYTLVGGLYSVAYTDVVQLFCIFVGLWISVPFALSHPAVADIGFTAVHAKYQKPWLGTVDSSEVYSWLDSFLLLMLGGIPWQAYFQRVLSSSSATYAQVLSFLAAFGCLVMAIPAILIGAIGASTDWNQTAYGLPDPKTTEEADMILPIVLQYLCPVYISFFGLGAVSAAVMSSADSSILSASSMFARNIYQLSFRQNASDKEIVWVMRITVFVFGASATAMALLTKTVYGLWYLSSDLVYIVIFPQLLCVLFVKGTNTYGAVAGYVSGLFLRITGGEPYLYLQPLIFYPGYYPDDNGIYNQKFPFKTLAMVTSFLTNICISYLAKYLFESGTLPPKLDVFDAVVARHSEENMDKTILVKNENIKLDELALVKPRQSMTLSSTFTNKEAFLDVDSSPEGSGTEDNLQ

Compound	B-score
CC1CC(C)(C)CC2(C1)NC(=O)N(CC(=O)Nc1nccs1)C2=O (configuration not stated)	inactive
O=C(N/N=C/c1cc(Br)c(O)c([N+](=O)[O-])c1)C(O)(c1ccccc1)c1ccccc1	inactive
CCN(CC(=O)Nc1cccc(S(=O)(=O)N2CCCCC2)c1)Cc1ccccc1	inactive
Cc1cc(NS(=O)(=O)c2ccc(NC(=O)C(C)Oc3cccc(C)c3C)cc2)nc(C)n1 (configuration not stated)	-9.11 (active)
CC(C)C[C@H](CO)Nc1nc(N(C)c2cccc(Cl)c2)c2ncn(C(C)C)c2n1	inactive
COc1ccc(/C=C2\SC(=O)N(CCC(=O)NC3CCS(=O)(=O)C3)C2=O)cc1 (configuration not stated)	inactive
O=C(NCC(c1cccs1)N1CCOCC1)c1cc(Cl)ccc1[N+](=O)[O-] (configuration not stated)	inactive
CCc1ccc2c(c1)C1(NN=C(c3ccccc3)S1)C(=O)N2 (configuration not stated)	-6.53 (active)
Cc1sc2ncnc(N3CCC(C(=O)Nc4nc5ccc(Cl)cc5s4)CC3)c2c1C	inactive
O=C(c1ccc(F)c(S(=O)(=O)N2CCOCC2)c1)N(CCc1ccccc1)Cc1ccccc1	inactive
Cc1n[nH]c(=O)c2c(NC(=O)CSc3ccccc3F)oc(C)c12	inactive
CCOc1ccc(S(=O)(=O)N2CCN(C(=S)NCC3CCCO3)CC2)cc1 (configuration not stated)	inactive
C[N+](C)(CCCCCC[N+](C)(C)CCCN1C(=O)c2cccc3cccc(c23)C1=O)CCCN1C(=O)c2cccc3cccc(c23)C1=O	inactive
Cc1ccc(N2CC(C(=O)N3CCC4(CC3)CC(=O)c3ccccc3O4)CC2=O)cc1C (configuration not stated)	inactive
CCOC(=O)c1cc(C(C)C)sc1NC(=O)COC(=O)c1nccnc1N	inactive
Cc1ccc(N(Cc2ccc(C(=O)Nc3ccccc3C(=O)NCc3ccco3)cc2)S(C)(=O)=O)cc1C	inactive
CC1(c2ccccc2)NC(=O)N(CC(=O)Nc2cc(Cl)ccc2N2CCOCC2)C1=O (configuration not stated)	inactive
CCOc1ccc(CCNC(=O)COC(=O)C2CCN(c3ccc(C(F)(F)F)cn3)CC2)cc1OCC	inactive
CCCCCn1c(=O)c(C(=O)OCC)c(Cl)c2ccccc21	-5.74 (active)
O=S(=O)(Nc1ccc(Cl)cn1)c1cnc(Cl)c(Br)c1	-8.67 (active)
C=CCOc1ccc(/C=C/C(=O)OCC(=O)NC(C)c2ccc(F)cc2)cc1 (configuration not stated)	inactive
O=C(NCc1ccco1)/C(=C/c1ccco1)NC(=O)c1ccccc1	inactive
Cc1noc(C)c1CSCC(=O)Nc1ccc(Br)cc1Cl	inactive
Cc1ccc(C(=O)NNC(=O)c2ccncc2)cc1S(=O)(=O)N1CCCCC1	inactive
Cc1nc2sc3c(c2c(=O)n1NC(=O)CCl)CCCC3	inactive
Cc1c(Cl)c([N+](=O)[O-])nn1CC(=O)NCC1CCCO1 (configuration not stated)	inactive

Compound	B-score
CCC(Oc1ccccc1C)C(=O)Nc1ccc(S(=O)(=O)Nc2cc(C)on2)cc1 (configuration not stated)	-6.05 (active)
CC1CCN(C(=O)c2cccc(S(=O)(=O)N3CCCc4ccccc43)c2)CC1	inactive
CCc1ccc2c(c1)C(c1ccc([N+](=O)[O-])cc1)=NNC(c1ccccc1)=N2	inactive
CCCn1c(C)cc(-c2csc(NC(=O)CCc3nc4ccccc4c(=O)[nH]3)n2)c1C	inactive
CCOC(=O)C1CCN(C(=O)COC(=O)C2CCN(S(=O)(=O)c3ccc4c(c3)OCCO4)CC2)CC1	inactive
CCc1ccc(C(=O)NNC(=O)C2CCN(c3ncnc4sc(C)c(C)c34)CC2)cc1	inactive
Cc1ccc(NNC(=O)c2c(F)cccc2Cl)cc1Cl	inactive
CC1CCN(C(=O)CN(c2ccc(Oc3ccccc3)cc2)S(C)(=O)=O)CC1	-5.53 (active)
COc1ccc(S(=O)(=O)N2CCOC2CNC(=O)C(=O)NCc2ccncc2)cc1C (configuration not stated)	inactive
C/C(=N\NC(=O)c1cccnc1)c1ccc(-c2ccccc2)cc1	inactive
COc1ccc(C(=O)OCC(=O)c2ccc(Cl)s2)c(OC)c1OC	inactive
C#CCOCCOCCOCCNc1nc(N2CCN(C(=O)Cn3cc(CCCCN)nn3)CC2)nc(N2CCN(C(=O)[C@H](CCCCN)n3cc(CCC(=O)O)nn3)CC2)n1	inactive
Cc1ccc(C(=O)NCCN2CCOCC2)cc1C	inactive
Cc1ccc(-c2nn(-c3ccccc3)cc2/C=C/C(=O)Nc2cccc(S(N)(=O)=O)c2)cc1	inactive
Cc1ccc(S(=O)(=O)/N=C(/NC(=S)Nc2c(C)n(C)n(-c3ccccc3)c2=O)c2ccccc2)cc1	-6.35 (active)
CC(C)CN(C(=O)COC(=O)c1ccc2ccccc2c1)c1c(N)n(Cc2ccccc2)c(=O)[nH]c1=O	inactive
Cc1cc(=O)[nH]c(SCc2cc(Cl)ccc2OC(F)F)n1	inactive
O=C(c1cccs1)C1C(c2ccc(Br)cc2)NC(=S)NC1(O)C(F)(F)F (configuration not stated)	-8.32 (active)
CC(C)c1ccc(S(=O)(=O)N2CCN(C(=O)CN3C(=O)NC(C)(c4ccccc4)C3=O)CC2)cc1 (configuration not stated)	inactive
O=C(Nc1ccccc1N1CCCC1)c1ccc(F)c(S(=O)(=O)N2CCOCC2)c1	inactive
O=C(NCCC1CCCCN1S(=O)(=O)c1cccs1)C(=O)Nc1ccc(F)cc1F (configuration not stated)	inactive
CCN(CC)c1ccc(/C=N/NC(=O)CNC(=O)c2cccnc2)cc1	inactive
COC(=O)C(C(=O)Nc1cccc(Cl)c1C)C1CCCC1 (configuration not stated)	-5.46 (active)
O=C(CSC1=NS(=O)(=O)c2cc(F)ccc2N1)Nc1ccccc1F	inactive
CC(=O)OCCOCn1cnn2c(=O)c(Br)c(C)nc12	-5.09 (active)
CC1CCC(NC(=O)c2ccc(N3CCCC3=O)cc2)CC1 (configuration not stated)	inactive

Compound	B-score
CCCC[C@@H]1CN=C(N)N1CCc1cccc(F)c1	inactive
CCN(CC)c1ccc(/C=N/Nc2nc(C)cc(C)n2)c(O)c1	inactive
CCOc1ccc(NS(=O)(=O)c2ccc(C(=O)NCC(c3ccccc3OC)N3CCCC3)cc2)cc1 (configuration not stated)	inactive
COc1ccc(C(=O)NC2CC2)cc1OC1CCN(Cc2cnn(C)c2)CC1	inactive
Cc1ccc(CNC(=O)c2cc(-c3ccccc3C)n(CC3CC(c4cccc([N+](=O)[O-])c4)=NO3)n2)cc1 (configuration not stated)	inactive
CCC(CC)C(=O)N1CC(=O)Nc2ccc(Br)cc2C1c1ccccc1 (configuration not stated)	inactive
Cc1cccc(N(C)C(=O)CN2C(=O)COc3ccc(S(=O)(=O)N4CCCCCC4)cc32)c1	-6.38 (active)
CN(CC(=O)NCc1ccc(Cl)cc1)S(=O)(=O)c1cccs1	inactive
COc1ccc(/C=C(\C#N)C(=O)NCCCn2ccnc2)cc1	inactive
Cc1ccc2nc(Nc3ccccc3O)nc(-c3ccccc3)c2c1	inactive
COc1ccc(S(=O)(=O)N2CCCCCC2)cc1C(=O)N(C)Cc1cccc(OC)c1OC	inactive
COc1ccc(NC(=O)c2ccccc2[N+](=O)[O-])cc1OC	inactive
CCN1C(=O)[C@H]2[C@@H](c3ccc(-c4ccc(OC)cc4)cc3)N[C@@](Cc3ccccc3)(C(=O)OC)[C@H]2C1=O	inactive
C/C(=N\NC(N)=S)c1cccnc1	-9.98 (active)
CCS(=O)(=O)C1=NSC2=NC(=O)/C(=C\c3cc(C)n(-c4cccc(OC)c4)c3C)C(=N)N21	inactive
COc1ccccc1NC(=O)Nc1nc(CC(=O)Nc2ccccc2F)cs1	inactive
CCCCOc1ccc(Cl)cc1CSc1nncn1N	-4.96 (active)
Cc1cc(NC(=O)C(C)SCC(=O)Nc2ccccc2N2CCCCC2)no1 (configuration not stated)	inactive
COc1ccc(S(=O)(=O)N2CCCCC2)cc1NC(=O)C1CC(=O)N(c2ccc3c(c2)OCCO3)C1 (configuration not stated)	inactive
O=C(NCc1ccc(Cl)cc1)C(=O)NCC1CCCN1S(=O)(=O)c1cccs1 (configuration not stated)	inactive
Cc1nc2c(c(C)nn2-c2ccccc2)c(C)c1C	inactive
C/C(=N\NC(=O)c1cccc(N2CCCC2=O)c1)c1ccc(N)cc1	inactive
CC1CCN(c2ccc(-c3ccc(NC(=O)c4ccco4)cc3)nn2)CC1	inactive
Cc1cccc(C)c1NC(=O)c1ccc(CN2CCc3ccccc3C2)cc1	-5.84 (active)
O=C(NCC(c1ccco1)N1CCc2ccccc21)c1cccc(F)c1 (configuration not stated)	inactive
O=c1c(Cl)c(NC2CC2)cnn1-c1ccccc1	inactive

Compound	B-score
O=C(Nc1ccncc1)c1ccccc1[N+](=O)[O-]	inactive
O=C(CN1CCN(c2ccc(O)cc2)CC1)Nc1cc(S(=O)(=O)N2CCOCC2)ccc1Cl	inactive
Cc1cc(C)n(-c2nc(SCC(=O)N3CCCC3)c3c4c(sc3n2)CCCC4)n1	inactive
CC(C)n1cnc2c(Nc3cccc(Cl)c3)nc(N(CCO)CCCO)nc21	-7.57 (active)
CCOC(=O)C1C(c2ccc(Cl)cc2)NC(=S)NC1(O)C(F)(F)F (configuration not stated)	inactive
COc1ccc(CCNc2cc(N3CCN(C(=O)c4ccccc4OC)CC3)ccc2[N+](=O)[O-])cc1OC	inactive
COc1ccc(S(=O)(=O)N(CC(=O)N/N=C/c2ccc(C(=O)O)cc2)Cc2ccccc2)cc1OC	inactive
CCOC(=O)c1cc2occc2n1CC(=O)N1CCN(C(=O)c2ccco2)CC1	inactive
O=C(O)/C=C/c1cn(-c2ccccc2)nc1-c1cccs1	inactive
CCCCC(=O)NNC(=S)NC(=O)C(c1ccccc1)c1ccccc1	-10.8 (active)
O=C(/C=C/c1ccc(F)cc1)Nc1cccc(S(=O)(=O)Nc2cccc(C(F)(F)F)c2)c1	inactive
Cn1cccc1C(=O)NNC(=O)COc1ccc(Br)cc1	inactive
CCC1(c2ccccc2)NC(=O)N(CC(=O)Nc2ccccc2C(=O)NC2CCCC2)C1=O (configuration not stated)	inactive
O=S(=O)(Cc1cc(Cl)nc(-c2cccnc2)n1)c1ccccc1	-6.86 (active)
CCc1nccn1S(=O)(=O)c1cccc([N+](=O)[O-])c1	inactive
CN1C(C(=O)NCc2ccco2)CC2Cn3c(nc4ccccc43)C21 (configuration not stated)	inactive
Cc1ccc2c(C)c(C(=O)N3CCC(N4CCC(C(=O)NC5CC5)CC4)CC3)oc2c1	-8.96 (active)
CCCCn1c(N)c(N(CC(C)C)C(=O)c2ccc(-n3c(C)ccc3C)cc2)c(=O)[nH]c1=O	inactive
O=C(CC1SC(N2CCCC2)=NC1=O)Nc1ccc(C(=O)NCCc2ccc(F)cc2)cc1 (configuration not stated)	inactive
O=C(NCCc1ccco1)C(=O)NCCC1CCCCN1S(=O)(=O)c1ccccc1 (configuration not stated)	inactive
COc1ccc(C(=O)NC(Cc2ccc(OC(=O)c3ccc(OC)cc3)cc2)C(=O)O)cc1 (configuration not stated)	-5.4 (active)
CC(=O)C1C(c2ccc(Cl)cc2)NC(=O)NC1(O)C(F)(F)F (configuration not stated)	inactive
CCOCCn1[nH]c2ccccc2c1=O	inactive
CN(C)c1ccc(CNC(=O)CN2C(=O)COc3ccc(S(=O)(=O)N4CCCC4)cc32)cc1	inactive

From PubChem BioAssay AID488975 (Johns Hopkins Ion Channel Center, 2010)
